In PubChem BioAssay (Tox21):
Inconclusive results are not listed. Active and inactive are the calls of the source. Unless noted, the call rests on the fitted dose curve.

Legend:
[1] = Nuclear factor erythroid 2-related factor 2/antioxidant responsive element (Nrf2/ARE) small molecule agonists: qHTS cell viability counter screen in human keratinocytes (AID 1919968; active means well fitted curve in the direction sought with a large enough effect in the repeat runs; an effect the other way counts as inactive or inconclusive; further: nearly all actives have a fitted effect of over 55% in size; further: potency means the concentration at half of the fitted maximal effect)
Method in brief: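 After a 5 h attachment period, ARE-reporter keratinocytes were dosed with compounds in DMSO and then cultured 23 h at 37 C. Cell viability came from CellTiter-Fluor signal read after a further 1 h.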

[2] = Nuclear factor erythroid 2-related factor 2/antioxidant responsive element (Nrf2/ARE) small molecule agonists: luciferase reporter gene qHTS assay in human keratinocytes (AID 1919969); further: nearly all actives have a fitted effect of over 35% in size; further: potency means the concentration at half of the fitted maximal effect
[3] = target: Gonadotropin-releasing hormone receptor (Homo sapiens) (UniProt P30968); experiment: Human gonadotropin-releasing hormone receptor (GnRHR) small molecule agonists, calcium flux assay in GnRHR-HEK293 cells (AID 1920063); further: nearly all actives have a fitted effect of over 35% in size
Method in brief: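 We seeded human GnRHR-expressing HEK293 cells for 18 hours, loaded them with calcium dye for an hour at 37 C, added test compounds, and recorded fluorescence intensity kinetically for three minutes.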

[4] = target: KiSS-1 receptor (Homo sapiens) (UniProt Q969F8); experiment: Human kisspeptin (KISS1R) small molecule agonists, calcium flux assay in KISS1R-HEK293 cells (AID 1920064; active means well fitted curve in the direction sought with a large enough effect in the repeat runs; an effect the other way counts as inactive or inconclusive)
Method in brief: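 Kinetic calcium assay, 1 s sampling over 3 min at Ex/Em 480/540, in HEK293 cells engineered with human KISS1R; compounds delivered in DMSO after 1 h dye loading.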

[5] = G protein-coupled receptor (GPCR) small molecule agonists, calcium flux assay: HEK293 wild type cell line counter screen (AID 1920065)
Method in brief: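 Calcium-sensitive dye, loaded 1 h at 37 C into cells cultured 18 h, reports compound-evoked calcium release as fluorescence (Ex/Em 480/540), measured over 3 min. Agonist mode; 15-point titrations, triplicate.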

[6] = p53 small molecule agonists, cell-based qHTS assay with human liver microsomes (AID 1963577);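 further: p53 response element beta-lactamase reporter cells with liver microsomes plus NADPH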
Method in brief: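 16 h, 37 C exposure of p53RE-bla cells to compounds with human liver microsomes and NADPH (0.5 mg/mL final each); detection via LiveBLAzer mixture, 2 h dark at room temperature.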

[7] = p53 small molecule agonists, cell-based qHTS assay with rat liver microsomes (AID 1963578)
Method in brief: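 With rat liver microsomes and NADPH present (0.5 mg/mL final each), p53RE-bla cells are treated with compound for 16 h at 37 C. LiveBLAzer detection mixture is then applied for 2 h at room temperature in the dark.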

[8] = p53 small molecule agonists, cell-based qHTS assay with human liver microsomes: qHTS cell viability counter screen (AID 1963579); further: nearly all actives have a fitted effect of over 45% in size
Method in brief: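 In this multiplexed counter screen, the reporter plates were subsequently treated with CellTiter-Glo so that cell viability, reflected by luminescence, could be recorded for p53RE-bla cells dosed 16 h with compounds under microsomal activation (HLM and NADPH).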

[9] = p53 small molecule agonists, cell-based qHTS assay with rat liver microsomes: qHTS cell viability counter screen (AID 1963580); further: nearly all actives have a fitted effect of over 45% in size
Method in brief: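 Viability is assessed in parallel with the p53 reporter read: HCT-116 p53RE-bla cells receive compounds plus rat microsomes and NADPH (0.5 mg/mL final apiece), incubate 16 h at 37 C, and then CellTiter-Glo luminescence is recorded.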

[10] = p53 small molecule agonists, cell-based qHTS assay: qHTS cell viability counter screen (AID 1963581); further: nearly all actives have a fitted effect of over 45% in size
Method in brief: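 Following 5 h attachment, HCT-116 p53RE-bla cells took up compound for 16 h at 37 C; the reporter was read with B/G FRET substrate (2 h RT), and viability then via CellTiter-Glo ATP luminescence.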

[11] = p53 small molecule agonists, cell-based qHTS assay (AID 1963582; active means well fitted activation curve with a large enough effect in the signal ratio in the repeat runs, not every such curve was filed as active; the % refers to the signal ratio)
Method in brief: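 In this cell-based concentration-response screen, a p53 response element drives beta-lactamase; cells received DMSO-borne compounds after 5 h culture and were incubated a further 16 h before FRET substrate development.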

[12] = target: 5-hydroxytryptamine receptor 2A (Homo sapiens) (UniProt P28223); experiment: 5-hydroxytryptamine receptor 2A (HTR2A) small molecule antagonists, cell-based qHTS assay (AID 1963586); further: nearly all actives have a fitted effect of over 45% in size; further: potency means the concentration at half of the fitted maximal effect
Method in brief: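 Antagonist-mode intracellular calcium assay: DOI (4 nM) added after 5 min compound pre-incubation at room temperature to dye-loaded HTR2A-CHO cells. Fluorescence followed for 3 min, sampled every second.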

[13] = target: 5-hydroxytryptamine receptor 2A (Homo sapiens) (UniProt P28223); experiment: 5-hydroxytryptamine receptor 2A (HTR2A) small molecule agonists, cell-based qHTS assay (AID 1963587); further: nearly all actives have a fitted effect of over 30% in size
Method in brief: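 CHO cells stably expressing human HTR2A, plated 18 h, loaded with calcium dye 1 h at 37 C. Agonist mode: compounds added and intracellular calcium fluorescence recorded kinetically for 2 min at 1 sec intervals.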

[14] = target: Muscarinic acetylcholine receptor M1 (Homo sapiens) (UniProt P11229); experiment: Cholinergic receptor muscarinic 1 (CHRM1) small molecule antagonists, cell-based qHTS assay (AID 1963588); further: nearly all actives have a fitted effect of over 40% in size; further: potency means the concentration at half of the fitted maximal effect
Method in brief: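 CHRM1-CHO calcium-flux assay, antagonist mode. Cells were seeded 18 h, dye-loaded 1 h at 37 C and given compound for 5 min at RT, then acetylcholine was added at 50nM. FDSS fluorescence was read 3 min; 15 concentrations, three runs.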

[15] = target: Muscarinic acetylcholine receptor M1 (Homo sapiens) (UniProt P11229); experiment: Cholinergic receptor muscarinic 1 (CHRM1) small molecule agonists, cell-based qHTS assay (AID 1963589); further: nearly all actives have a fitted effect of over 35% in size
Method in brief: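 Measures agonist-induced intracellular calcium rise. Stable human CHRM1 CHO line, 1 h dye load at 37 C, compounds from DMSO, kinetic fluorescence read.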

[16] = cAMP Responsive Elements (CRE) small molecule agonists, cell-based qHTS assay (AID 1963590)
Method in brief: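 A CRE-responsive beta-lactamase reporter in HEK 293T cells was used. Treatment ran 3 h at 37 C; detection used LiveBLAzer B/G FRET substrate for 2 h at room temperature.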

[17] = target: Beta-2 adrenergic receptor (Homo sapiens) (UniProt P07550); experiment: Adrenergic beta2 receptor (ADRB2) small molecule antagonists, cell-based qHTS assay (AID 1963592); further: series mostly up to about 92 µM; nearly all actives have a fitted effect of over 50% in size
Method in brief: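 Cells (CHO, stable ADRB2 overexpression) incubated 18-20hr at 37C; compounds added from DMSO; agonist mix (1nM isoproterenol, 100uM IBMX, 25uM Ro-20-1724) added; 0.5hr RT; d2-cAMP and anti-cAMP-cryptate added; 1hr RT; 665/615 nm read.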

[18] = target: D(2) dopamine receptor (Homo sapiens) (UniProt P14416); experiment: Dopamine D2 receptor (DRD2) small molecule agonists, cell-based qHTS assay (AID 1963594); further: nearly all actives have a fitted effect of over 35% in size
Method in brief: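 HEK293 cells stably expressing human DRD2, pre-treated with PDE inhibitor Ro20-1724 (0.1 mM final) and compound 10 min at room temperature, then stimulated with NKH477 (200nM […]) for 30 min. cAMP read by HTRF (665/620 nm).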

[19] = target: D(2) dopamine receptor (Homo sapiens) (UniProt P14416); experiment: Dopamine D2 receptor (DRD2) small molecule antagonists, cell-based qHTS assay (AID 1963595; active means well fitted inhibition curve with a large enough effect in the signal ratio in the repeat runs, with a control signal flat; the % refers to the signal ratio; further: potency means the concentration at half of the fitted maximal effect)
Method in brief: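 Antagonism was scored as restored cAMP in HEK293-DRD2 cells. These cells were stimulated with 200 nM NKH477 and 12 nM quinpirole for 30 min at room temperature, in the presence of 0.1 mM Ro20-1724.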

[20] = cAMP Responsive Elements (CRE) small molecule antagonists, cell-based qHTS assay (AID 1963591; active means well fitted inhibition curve with a large enough effect in the signal ratio in the repeat runs, not every such curve was filed as active; the % refers to the signal ratio)
Method in brief: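 HEK293T cells carrying a CRE-driven beta-lactamase reporter receive compound and NKH477 (0.25 uM final) for 3 h. Fluorescence from LiveBLAzer B/G FRET substrate is read after 2 h at room temperature.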
On the % scale 0 is the no-effect control and ±100 the full control effect.

Sequence of Beta-2 adrenergic receptor (Homo sapiens) (P07550 whole entry, looked up): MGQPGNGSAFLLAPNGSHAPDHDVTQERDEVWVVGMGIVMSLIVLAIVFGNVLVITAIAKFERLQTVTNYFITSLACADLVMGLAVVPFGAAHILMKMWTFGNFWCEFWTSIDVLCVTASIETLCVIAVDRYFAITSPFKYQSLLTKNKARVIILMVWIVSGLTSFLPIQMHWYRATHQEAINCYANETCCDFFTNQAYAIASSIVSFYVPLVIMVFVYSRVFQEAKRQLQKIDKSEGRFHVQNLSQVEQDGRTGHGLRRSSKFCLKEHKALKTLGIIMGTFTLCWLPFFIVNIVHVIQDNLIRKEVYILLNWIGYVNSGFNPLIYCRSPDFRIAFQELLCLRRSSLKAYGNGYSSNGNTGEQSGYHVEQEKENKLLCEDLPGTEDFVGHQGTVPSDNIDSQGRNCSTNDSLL
Sequence of Gonadotropin-releasing hormone receptor (Homo sapiens) (P30968 whole entry, looked up): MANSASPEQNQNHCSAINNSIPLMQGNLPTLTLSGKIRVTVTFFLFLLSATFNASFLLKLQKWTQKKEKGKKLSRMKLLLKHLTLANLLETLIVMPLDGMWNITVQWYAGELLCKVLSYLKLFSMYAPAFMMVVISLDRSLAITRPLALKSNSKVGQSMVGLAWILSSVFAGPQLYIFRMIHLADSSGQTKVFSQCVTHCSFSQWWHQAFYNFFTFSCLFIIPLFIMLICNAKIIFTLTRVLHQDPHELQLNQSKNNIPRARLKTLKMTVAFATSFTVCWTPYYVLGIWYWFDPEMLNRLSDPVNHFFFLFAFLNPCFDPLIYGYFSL
Sequence of D(2) dopamine receptor (Homo sapiens) (P14416 whole entry, looked up): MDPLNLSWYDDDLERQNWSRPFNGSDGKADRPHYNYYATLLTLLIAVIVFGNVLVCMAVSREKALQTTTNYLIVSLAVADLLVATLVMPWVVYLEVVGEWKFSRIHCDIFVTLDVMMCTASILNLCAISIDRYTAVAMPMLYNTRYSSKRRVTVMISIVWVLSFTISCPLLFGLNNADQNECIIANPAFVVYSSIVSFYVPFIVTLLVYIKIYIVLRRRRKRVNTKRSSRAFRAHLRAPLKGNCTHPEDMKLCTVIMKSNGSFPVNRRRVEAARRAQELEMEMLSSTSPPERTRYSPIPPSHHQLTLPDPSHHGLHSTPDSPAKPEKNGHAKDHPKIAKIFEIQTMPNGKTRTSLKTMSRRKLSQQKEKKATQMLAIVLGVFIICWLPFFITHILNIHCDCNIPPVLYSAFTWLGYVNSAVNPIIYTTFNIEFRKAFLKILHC
Sequence of 5-hydroxytryptamine receptor 2A (Homo sapiens) (P28223 whole entry, looked up): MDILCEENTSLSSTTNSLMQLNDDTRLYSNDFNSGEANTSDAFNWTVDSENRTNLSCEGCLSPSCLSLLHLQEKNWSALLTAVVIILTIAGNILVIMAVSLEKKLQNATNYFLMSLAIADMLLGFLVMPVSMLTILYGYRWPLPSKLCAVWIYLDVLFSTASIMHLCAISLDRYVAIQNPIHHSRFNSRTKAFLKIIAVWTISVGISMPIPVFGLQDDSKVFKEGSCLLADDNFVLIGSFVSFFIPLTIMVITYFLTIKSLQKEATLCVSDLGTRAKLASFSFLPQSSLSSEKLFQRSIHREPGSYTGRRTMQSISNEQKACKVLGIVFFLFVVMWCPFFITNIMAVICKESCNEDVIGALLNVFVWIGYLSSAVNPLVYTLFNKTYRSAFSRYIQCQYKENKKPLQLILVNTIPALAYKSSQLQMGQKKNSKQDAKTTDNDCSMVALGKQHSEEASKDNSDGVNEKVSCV
Sequence of Muscarinic acetylcholine receptor M1 (Homo sapiens) (P11229 whole entry, looked up): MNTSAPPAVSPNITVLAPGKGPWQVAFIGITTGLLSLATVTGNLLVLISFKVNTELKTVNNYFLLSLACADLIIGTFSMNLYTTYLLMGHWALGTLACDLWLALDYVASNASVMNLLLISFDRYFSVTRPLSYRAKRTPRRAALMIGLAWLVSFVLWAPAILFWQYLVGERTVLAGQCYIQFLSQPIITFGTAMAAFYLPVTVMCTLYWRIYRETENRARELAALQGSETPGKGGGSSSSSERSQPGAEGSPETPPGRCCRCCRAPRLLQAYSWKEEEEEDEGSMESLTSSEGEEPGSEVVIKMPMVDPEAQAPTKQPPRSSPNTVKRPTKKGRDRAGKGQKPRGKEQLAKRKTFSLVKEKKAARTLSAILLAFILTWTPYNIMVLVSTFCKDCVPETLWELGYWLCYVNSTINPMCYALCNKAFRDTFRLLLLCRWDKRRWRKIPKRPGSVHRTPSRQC
Sequence of KiSS-1 receptor (Homo sapiens) (Q969F8 whole entry, looked up): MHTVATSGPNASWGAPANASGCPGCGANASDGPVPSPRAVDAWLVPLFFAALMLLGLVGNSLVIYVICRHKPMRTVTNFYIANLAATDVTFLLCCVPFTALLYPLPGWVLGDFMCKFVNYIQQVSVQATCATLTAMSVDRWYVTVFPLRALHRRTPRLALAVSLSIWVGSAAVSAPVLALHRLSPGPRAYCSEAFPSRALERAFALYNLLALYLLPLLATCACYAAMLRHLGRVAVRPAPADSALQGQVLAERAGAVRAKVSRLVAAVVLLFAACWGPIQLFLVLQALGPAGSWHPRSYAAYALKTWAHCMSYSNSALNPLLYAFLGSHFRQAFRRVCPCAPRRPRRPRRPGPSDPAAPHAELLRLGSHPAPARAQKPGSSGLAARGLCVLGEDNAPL

CSc1nc(N=[N+]=[N-])nc(NC(C)C)n1
inactive: Potency [1] | Potency [2] | Potency [3] | Potency [4] | Potency [5] | Potency [6] | Potency [7] | Potency [8] | Potency [9] | Potency [10] | Potency [11] | Potency [12] | Potency [13] | Potency [14] | Potency [15] | Potency [16] | Potency [17] | Potency [18] | Potency [19]

CCCCCCCCCCCCN(C)C
inactive: Potency [1] | Potency [2] | Potency [3] | Potency [4] | Potency [5] | Potency [6] | Potency [7] | Potency [8] | Potency [9] | Potency [10] | Potency [11] | Potency [12] | Potency [13] | Potency [14] | Potency [15] | Potency [16] | Potency [17] | Potency [18] | Potency [19]

CCCCCCC(=O)CCCCCC/C=C/C[C@@H](O)[C@H](O)[C@@](N)(CO)C(=O)O
inactive: activity change, negative = cytotoxicity [1] -1.3% [at 19 µM] | activity, positive = activation [2] -3.71% [at 19 µM] | activity change [3] 0.629% [at 11.8 µM, stronger effect = higher value] | activation [4] 0.0857% [at 15.8 µM] | activation [5] 0.714% [at 11.8 µM] | activation [6] 4.34% [at 13.5 µM] | activation [7] 0.608% [at 13.6 µM] | activity change, negative = cytotoxicity [8] 0.682% [at 13.5 µM] | activity change, negative = cytotoxicity [9] -0.611% [at 13.5 µM] | activity change, negative = cytotoxicity [10] 17.4% [at 13.5 µM] | activation [11] 0.605% [at 13.5 µM] | activity, negative = inhibition [12] 87.4% [at 12.7 µM] | activation [13] 2.62% [at 15.9 µM] | activity, negative = inhibition [14] 3.07% [at 12.6 µM] | activation [15] -0.559% [at 15.8 µM] | activation [16] 3.57% [at 19 µM] | activity change, negative = inhibition [20] -12.2% [at 18.9 µM] | activity change, negative = inhibition [17] 9.53% [at 19 µM] | activity change, negative = inhibition [19] 0.928% [at 18.9 µM]

N#CCCSCCC#N
inactive: Potency [1] | Potency [2] | Potency [3] | Potency [4] | Potency [5] | Potency [6] | Potency [7] | Potency [8] | Potency [9] | Potency [10] | Potency [11] | Potency [12] | Potency [14] | Potency [15] | Potency [16] | Potency [17] | Potency [18] | Potency [19]

O=C(Cl)C(Cl)(Cl)Cl
inactive: Potency [1] | Potency [2] | Potency [3] | Potency [4] | Potency [5] | Potency [6] | Potency [7] | Potency [8] | Potency [9] | Potency [10] | Potency [11] | Potency [12] | Potency [16] | Potency [20] | Potency [18] | Potency [19]

CCO[C@H]1O[C@@H]2OC3(C)CC[C@H]4[C@H](C)CC[C@@H]([C@H]1C)[C@@]24OO3
inactive: Potency [1] | Potency [2] | Potency [3] | Potency [4] | Potency [5] | Potency [6] | Potency [7] | Potency [8] | Potency [9] | Potency [10] | Potency [11] | Potency [12] | Potency [14] | Potency [15] | Potency [16] | Potency [17] | Potency [18] | Potency [19]

C=CC(=O)OCCCCOC(=O)C=C
inactive: Potency [3] | Potency [4] | Potency [5] | Potency [6] | Potency [7] | Potency [8] | Potency [9] | Potency [10] | Potency [11] | Potency [12] | Potency [13] | Potency [14] | Potency [15] | Potency [17] | Potency [18] | Potency [19]
active: Potency [1] 61100 nM | Potency [2] 24300 nM

O=C(CCCN1CCC(n2c(=O)[nH]c3ccccc32)CC1)c1ccc(F)cc1
active: Potency [12] 1830 nM | Potency [14] 2050 nM | Potency [19] 42.2 nM
inactive: Potency [1] | Potency [2] | Potency [3] | Potency [4] | Potency [5] | Potency [6] | Potency [7] | Potency [8] | Potency [9] | Potency [10] | Potency [11] | Potency [15] | Potency [16] | Potency [18]
